# Measurements as given in the supplement of paper PMC8728848.
# This is one part of a sample in which the strongest signals are shown more often than they occur.
# B1: CFEM-CGl (Candida glabrata), Q6FRS0 (protein)
# chain: VLATPPACLLACVAQVSKQSSQCHTLNQVGCFCENENTAIKNCLDSICPNGNSDAAYTAFKNSCGDVGKAVASV
# Key:
# Assay in all cases: glycan array binding signal (z-score within array); higher = stronger binding
# Settings in all cases: glycan notation: IUPAC condensed, linker removed
# [1] = target: Fuc(a1-2)Gal(b1-3)GalNAc(a1-3)[Fuc(a1-2)]Gal(b1-4)Glc
# Summary of the method: (§1)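 Arrays were curated from the Consortium for Functional Glycomics database, 3228 in total, and kept only where the protein sequence was available. Binding is expressed as a within-array Z-score. This score was averaged across arrays of the same protein sequence at different concentrations or buffers and across linkers, and negative values can be read as non-binding.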
# [2] = target: Fuc(a1-2)Gal(b1-3)GlcNAc(b1-2)Man(a1-3)[Fuc(a1-2)Gal(b1-3)GlcNAc(b1-2)Man(a1-6)]Man(b1-4)GlcNAc(b1-4)[Fuc(a1-6)]GlcNAc
# Summary of the method: as §1
# [3] = target: Fuc(a1-2)Gal(b1-4)GlcNAc(b1-3)Gal(b1-4)GlcNAc
# Summary of the method: as §1
# [4] = target: Fuc(a1-2)Gal(b1-4)GlcNAc(b1-3)Gal(b1-4)GlcNAc(b1-2)Man(a1-3)[Fuc(a1-2)Gal(b1-4)GlcNAc(b1-3)Gal(b1-4)GlcNAc(b1-2)Man(a1-6)]Man(b1-4)GlcNAc(b1-4)GlcNAc
# Summary of the method: as §1
# [5] = target: Fuc(a1-2)Gal(b1-4)GlcNAc(b1-3)GalNAc
# Summary of the method: as §1
# [6] = target: Fuc(a1-2)Gal(b1-4)GlcNAc(b1-6)GalNAc
# Summary of the method: as §1
# [7] = target: Fuc(a1-2)Gal(b1-4)GlcNAc6S
# Summary of the method: as §1
# [8] = target: Fuc(a1-2)[GalNAc(a1-3)]Gal(b1-3)GalNAc(a1-3)[Fuc(a1-2)]Gal(b1-4)GlcNAc
# Summary of the method: as §1
# [9] = target: Fuc(a1-2)[GalNAc(a1-3)]Gal(b1-4)GlcNAc(b1-2)Man(a1-3)[Fuc(a1-2)[GalNAc(a1-3)]Gal(b1-4)GlcNAc(b1-2)Man(a1-6)]Man(b1-4)GlcNAc(b1-4)[Fuc(a1-6)]GlcNAc
# Summary of the method: as §1
# [10] = target: Fuc(a1-2)[GalNAc(a1-3)]Gal(b1-4)[Fuc(a1-3)]GlcNAc(b1-3)GalNAc
# Summary of the method: as §1
# [11] = target: Fuc(a1-3)[Gal(b1-4)]GlcNAc(b1-2)Man(a1-3)[Fuc(a1-3)[Gal(b1-4)]GlcNAc(b1-2)Man(a1-6)]Man(b1-4)GlcNAc(b1-4)[Fuc(a1-6)]GlcNAc
# Summary of the method: as §1
# [12] = target: Fuc(a1-3)[Gal(b1-4)]GlcNAc(b1-3)Gal(b1-3)[Fuc(a1-4)]GlcNAc
# Summary of the method: as §1
# Fuc(b1-3)GlcNAc = target: Fuc(b1-3)GlcNAc
# Summary of the method: as §1
# Gal(a1-4)Gal(b1-4)Glc = target: Gal(a1-4)Gal(b1-4)Glc
# Summary of the method: as §1
# Gal(b1-3)Gal = target: Gal(b1-3)Gal
# Summary of the method: as §1
# Gal(b1-3)Gal(b1-4)GlcNAc = target: Gal(b1-3)Gal(b1-4)GlcNAc
# Summary of the method: as §1
# [13] = target: Gal(b1-3)GalNAc(a1-3)[Fuc(a1-2)]Gal(b1-4)Glc
# Summary of the method: as §1
# Gal(b1-3)GalNAc(b1-3)Gal = target: Gal(b1-3)GalNAc(b1-3)Gal
# Summary of the method: as §1
# [14] = target: Gal(b1-3)GalNAc(b1-4)Gal(b1-4)Glc
# Summary of the method: as §1
# [15] = target: Gal(b1-3)GlcNAc(b1-2)Man(a1-3)[Gal(b1-3)GlcNAc(b1-2)Man(a1-6)]Man(b1-4)GlcNAc(b1-4)GlcNAc
# Summary of the method: as §1
# [16] = target: Gal(b1-3)GlcNAc(b1-3)Gal(b1-4)[Fuc(a1-3)]GlcNAc
# Summary of the method: as §1
# [17] = target: Gal(b1-3)[Fuc(a1-4)]GlcNAc(b1-2)Man(a1-3)[Gal(b1-3)[Fuc(a1-4)]GlcNAc(b1-2)Man(a1-6)]Man(b1-4)GlcNAc(b1-4)[Fuc(a1-6)]GlcNAc
# Summary of the method: as §1
# [18] = target: Gal(b1-3)[Neu5Ac(a2-6)]GalNAc
# Summary of the method: as §1
# [19] = target: Gal(b1-4)GlcNAc(b1-3)Gal(b1-4)GlcNAc(b1-2)Man(a1-3)[Gal(b1-4)GlcNAc(b1-3)Gal(b1-4)GlcNAc(b1-2)Man(a1-6)]Man(b1-4)GlcNAc(b1-4)GlcNAc
# Summary of the method: as §1
# [20] = target: Gal(b1-4)GlcNAc(b1-3)Gal(b1-4)GlcNAc(b1-3)Gal(b1-4)GlcNAc(b1-3)Gal(b1-4)GlcNAc(b1-2)[Gal(b1-4)GlcNAc(b1-3)Gal(b1-4)GlcNAc(b1-3)Gal(b1-4)GlcNAc(b1-3)Gal(b1-4)GlcNAc(b1-6)]Man(a1-6)[Gal(b1-4)GlcNAc(b1-3)Gal(b1-4)GlcNAc(b1-3)Gal(b1-4)GlcNAc(b1-3)Gal(b1-4)GlcNAc(b1-2)Man(a1-3)]Man(b1-4)GlcNAc(b1-4)[Fuc(a1-6)]GlcNAc
# Summary of the method: as §1
# [21] = target: Gal(b1-4)GlcNAc(b1-3)Gal(b1-4)GlcNAc(b1-3)GalNAc
# Summary of the method: as §1
# [22] = target: Gal(b1-4)GlcNAc(b1-3)Gal(b1-4)[Fuc(a1-3)]GlcNAc(b1-3)Gal(b1-4)[Fuc(a1-3)]GlcNAc
# Summary of the method: as §1
# [23] = target: Gal(b1-4)GlcNAc(b1-3)[Gal(b1-4)GlcNAc(b1-6)]Gal(b1-4)GlcNAc
# Summary of the method: as §1
# [24] = target: Gal3S(b1-4)[Fuc(a1-3)]GlcNAc
# Summary of the method: as §1
# GlcA(b1-3)GlcNAc = target: GlcA(b1-3)GlcNAc
# Summary of the method: as §1
# [25] = target: GlcNAc(a1-4)Gal(b1-4)GlcNAc(b1-3)Gal(b1-4)Glc
# Summary of the method: as §1
# [26] = target: GlcNAc(b1-2)[GlcNAc(b1-4)]Man(a1-3)[GlcNAc(b1-4)][GlcNAc(b1-2)[GlcNAc(b1-6)]Man(a1-6)]Man(b1-4)GlcNAc(b1-4)[Fuc(a1-6)]GlcNAc
# Summary of the method: as §1
# [27] = target: GlcNAc(b1-3)Gal(b1-4)GlcNAc(b1-3)Gal(b1-4)GlcNAc(b1-2)Man(a1-3)[GlcNAc(b1-3)Gal(b1-4)GlcNAc(b1-3)Gal(b1-4)GlcNAc(b1-2)Man(a1-6)]Man(b1-4)GlcNAc(b1-4)GlcNAc
# Summary of the method: as §1
# [28] = target: GlcNAc(b1-3)Gal(b1-4)GlcNAc(b1-3)Gal(b1-4)GlcNAc(b1-3)Gal(b1-4)GlcNAc(b1-3)Gal(b1-4)GlcNAc(b1-2)Man(a1-3)[GlcNAc(b1-3)Gal(b1-4)GlcNAc(b1-3)Gal(b1-4)GlcNAc(b1-3)Gal(b1-4)GlcNAc(b1-3)Gal(b1-4)GlcNAc(b1-2)Man(a1-6)]Man(b1-4)GlcNAc(b1-4)GlcNAc
# Summary of the method: as §1
# [29] = target: GlcNAc(b1-3)[GlcNAc(b1-6)]Gal(b1-4)GlcNAc
# Summary of the method: as §1
# [30] = target: GlcNAc(b1-4)GlcNAc(b1-4)GlcNAc(b1-4)GlcNAc(b1-4)GlcNAc(b1-4)GlcNAc
# Summary of the method: as §1
# Kdn(a2-3)Gal(b1-3)GlcNAc = target: Kdn(a2-3)Gal(b1-3)GlcNAc
# Summary of the method: as §1
# [31] = target: Man(a1-3)[Man(a1-6)]Man(a1-6)[Man(a1-3)]Man(b1-4)GlcNAc(b1-4)GlcNAc
# Summary of the method: as §1
# [32] = target: Neu5Ac(a2-3)Gal(b1-3)GalNAc(b1-4)[Neu5Ac(a2-8)Neu5Ac(a2-3)]Gal(b1-4)Glc
# Summary of the method: as §1
# [33] = target: Neu5Ac(a2-3)Gal(b1-3)GalNAc6S
# Summary of the method: as §1
# [34] = target: Neu5Ac(a2-3)Gal(b1-3)GlcNAc(b1-3)Gal(b1-4)GlcNAc
# Summary of the method: as §1
# [35] = target: Neu5Ac(a2-3)Gal(b1-3)[Fuc(a1-4)]GlcNAc
# Summary of the method: as §1
# [36] = target: Neu5Ac(a2-3)Gal(b1-4)GlcNAc(b1-2)Man(a1-3)[Neu5Ac(a2-3)Gal(b1-4)GlcNAc(b1-2)Man(a1-6)]Man(b1-4)GlcNAc(b1-4)GlcNAc
# Summary of the method: as §1
# [37] = target: Neu5Ac(a2-3)Gal(b1-4)GlcNAc6S
# Summary of the method: as §1
# [38] = target: Neu5Ac(a2-3)Gal(b1-4)[Fuc(a1-3)]GlcNAc(b1-3)Gal
# Summary of the method: as §1
# [39] = target: Neu5Ac(a2-3)Gal(b1-4)[Fuc(a1-3)]GlcNAc(b1-3)GalNAc
# Summary of the method: as §1
# [40] = target: Neu5Ac(a2-3)Gal(b1-4)[Fuc(a1-3)]GlcNAc(b1-6)[Gal(b1-3)]GalNAc
# Summary of the method: as §1
# [41] = target: Neu5Ac(a2-3)GalNAc(b1-4)GlcNAc
# Summary of the method: as §1
# [42] = target: Neu5Ac(a2-3)[Neu5Ac(a2-6)]GalNAc
# Summary of the method: as §1
# [43] = target: Neu5Ac(a2-6)Gal(b1-3)GlcNAc(b1-3)[Gal(b1-4)GlcNAc(b1-6)]Gal(b1-4)Glc
# Summary of the method: as §1
# [44] = target: Neu5Ac(a2-6)Gal(b1-4)GlcNAc(b1-3)Gal(b1-4)GlcNAc(b1-3)Gal(b1-4)GlcNAc(b1-2)Man(a1-3)[Neu5Ac(a2-6)Gal(b1-4)GlcNAc(b1-3)Gal(b1-4)GlcNAc(b1-3)Gal(b1-4)GlcNAc(b1-2)Man(a1-6)]GalNAc
# Summary of the method: as §1
# Neu5Ac(b2-6)GalNAc = target: Neu5Ac(b2-6)GalNAc
# Summary of the method: as §1
# [45] = target: Neu5Ac9Ac(a2-3)Gal(b1-4)GlcNAc
# Summary of the method: as §1
# [46] = target: Neu5Gc(a2-3)Gal(b1-4)GlcNAc
# Summary of the method: as §1
binder,measurement,setting,value
B1,glycan array binding signal (z-score),[1],-0.334
same,glycan array binding signal (z-score),[2],-0.163
same,glycan array binding signal (z-score),[3],-0.233
same,glycan array binding signal (z-score),[4],-0.168
same,glycan array binding signal (z-score),[5],8.8
same,glycan array binding signal (z-score),[6],0.206
same,glycan array binding signal (z-score),[7],-0.397
same,glycan array binding signal (z-score),[8],-0.609
same,glycan array binding signal (z-score),[9],-0.183
same,glycan array binding signal (z-score),[10],4.55
same,glycan array binding signal (z-score),[11],-0.347
same,glycan array binding signal (z-score),[12],-0.484
same,glycan array binding signal (z-score),Fuc(b1-3)GlcNAc,-0.346
same,glycan array binding signal (z-score),Gal(a1-4)Gal(b1-4)Glc,-0.153
same,glycan array binding signal (z-score),Gal(b1-3)Gal,3.15
same,glycan array binding signal (z-score),Gal(b1-3)Gal(b1-4)GlcNAc,2.81
same,glycan array binding signal (z-score),[13],0.176
same,glycan array binding signal (z-score),Gal(b1-3)GalNAc(b1-3)Gal,6.73
same,glycan array binding signal (z-score),[14],9.88
same,glycan array binding signal (z-score),[15],-0.248
same,glycan array binding signal (z-score),[16],-0.497
same,glycan array binding signal (z-score),[17],-0.165
same,glycan array binding signal (z-score),[18],2.93
same,glycan array binding signal (z-score),[19],4.99
same,glycan array binding signal (z-score),[20],0.09
same,glycan array binding signal (z-score),[21],0.84
same,glycan array binding signal (z-score),[22],-0.249
same,glycan array binding signal (z-score),[23],-0.249
same,glycan array binding signal (z-score),[24],-0.353
same,glycan array binding signal (z-score),GlcA(b1-3)GlcNAc,-0.457
same,glycan array binding signal (z-score),[25],-0.384
same,glycan array binding signal (z-score),[26],-0.628
same,glycan array binding signal (z-score),[27],3.84
same,glycan array binding signal (z-score),[28],-0.264
same,glycan array binding signal (z-score),[29],-0.258
same,glycan array binding signal (z-score),[30],0.197
same,glycan array binding signal (z-score),Kdn(a2-3)Gal(b1-3)GlcNAc,-0.288
same,glycan array binding signal (z-score),[31],-0.003
same,glycan array binding signal (z-score),[32],-0.372
same,glycan array binding signal (z-score),[33],0.752
same,glycan array binding signal (z-score),[34],-0.343
same,glycan array binding signal (z-score),[35],-0.12
same,glycan array binding signal (z-score),[36],-0.517
same,glycan array binding signal (z-score),[37],-0.111
same,glycan array binding signal (z-score),[38],-0.311
same,glycan array binding signal (z-score),[39],3.44
same,glycan array binding signal (z-score),[40],0.977
same,glycan array binding signal (z-score),[41],-0.449
same,glycan array binding signal (z-score),[42],-0.425
same,glycan array binding signal (z-score),[43],-0.355
same,glycan array binding signal (z-score),[44],4.31
same,glycan array binding signal (z-score),Neu5Ac(b2-6)GalNAc,0.161
same,glycan array binding signal (z-score),[45],-0.485
same,glycan array binding signal (z-score),[46],-0.194
